According to PubChem BioAssay AID1362 (SRMLSC, 2008):
The whole screen tested about 190,000 compounds, of which about 4,000 (2.1%) were called active. Rule as the data show it: active = inhibition above about 58%; inactive = the rest, inconclusive results apart; tested in S. cerevisiae. The sample as a whole holds a higher share of actives than the screen did.

Test: growth inhibition of WT strain, primary screen, mitochondrial fusion inhibitor project, WT and mutant strains, chemical genetic (AID 1362)
Settings: mitochondrial fusion phenotypic screen, at 10 µM
[1] = WT strain, growth inhibition, stronger effect = higher value

Compound | inhibition [1] | inhibition (mutant strain inhibition)
Cc1ccccc1CSc1nnc(-c2ccccc2)c(=O)[nH]1 | 12.9% (inactive) | -13.6%
Cc1nnc(SCC(=O)N2CCc3ccccc3C2)s1 | 3.58% (inactive) | -9.75%
CCN1CCC2(CCN(Cc3cn[nH]c3-c3ccc(OC)c(F)c3)C2)C1 (stereo unspecified) | -2.46% (inactive) | -5.08%
COc1ccc(-c2ccc(CCC(=O)O)n2-c2ccc(O)cc2)cc1 | -12.3% (inactive) | -2.11%
O=[N+]([O-])c1ccc2c(c1)C(N1CCOCC1)/C(=C/C1(O)CCCCC1)O2 (stereo unspecified) | -4.01% (inactive) | 0.41%
COc1ccccc1/C=N\Nc1cc(C)nc(-n2nc(C)cc2C)n1 | 69.1% (active) | 28.4%
NS(=O)(=O)c1ccc(CCNC(=O)c2ccc([N+](=O)[O-])cc2[N+](=O)[O-])cc1 | -6.04% (inactive) | -5.86%
O=C1c2ccccc2NC(c2ccccn2)N1NS(=O)(=O)c1ccccc1 (stereo unspecified) | -4.85% (inactive) | -14.2%
Cc1ccc(OCC(=O)N/N=C\c2ccco2)c(C)c1 | 8.35% (inactive) | 16.3%
COC(=O)c1ccc(NC(=O)c2ccccc2NS(=O)(=O)c2ccccc2)cc1 | 6.94% (inactive) | 15.7%
CCOC(=O)N1CCN(Cc2nc3ccc([N+](=O)[O-])cc3c(=O)n2-c2cccc(OC)c2)CC1 | -16.2% (inactive) | 2.45%
Cc1ccccc1C(=O)OC1OC(=O)C(Cl)=C1Nc1ccccc1 (stereo unspecified) | 31% (inactive) | 3.24%
CCCCc1nnc(NC(=O)CSc2nc(N)cc(=O)[nH]2)s1 | -9.03% (inactive) | -14.2%
CCc1ccccc1NC(=O)/C(=C/c1ccccc1)c1ccccc1 | 64.8% (active) | 9.35%
Cc1cc(C)cc(NC(=S)NCc2ccc(F)cc2)c1 | 42.3% (inactive) | 3.44%
COC(=O)Cc1ccc(N(Cc2ccccc2F)S(=O)(=O)c2ccc(Br)cc2)cc1 | 69.7% (active) | 64.6%
Cc1cc(C)nc(NS(=O)(=O)c2ccc(N/C=C\C(=O)c3cccs3)cc2)n1 | -2.27% (inactive) | 7.04%
COc1ccc(CN2CCNC(=O)C2CC(=O)N(C)Cc2ccccn2)cc1OC (stereo unspecified) | -6.3% (inactive) | -4.12%
Cc1ccc(COc2ccc(C(=O)NN)cc2)cc1 | 18.5% (inactive) | 22.2%
CC1(C)CCCC2=C1CC1C(=O)N(c3ccccc3)C(=O)C1C2 (stereo unspecified) | 6.4% (inactive) | -1.63%
COc1ccc(OC)c(C(=O)c2ccc(C(=O)N3CCN(Cc4csc(C)n4)CC3)cc2)c1 | -23% (inactive) | 5.3%

Compound | inhibition [1] | inhibition (mutant strain inhibition)
c1ccc(-c2cn3cccnc3n2)cc1 | 7.76% (inactive) | -1.07%
Cc1ccc(NC(=O)CN2CCC(C(N)=O)CC2)cc1[N+](=O)[O-] | -8.61% (inactive) | -3.52%
Cc1ccc(Cn2c(NC(=O)c3ccco3)nc3ccccc32)cc1 | 92.4% (active) | -2.81%
OC(CN=c1sc2ccccc2n1CC(O)COc1ccccc1)COc1ccccc1 (stereo unspecified) | 74.3% (active) | 39.9%
COc1ccc(OC)c(C(=O)c2coc3ccc(OC)cc23)c1 | 80.9% (active) | 15.4%
Cc1ccc(OCc2n[nH]c(=S)n2-c2ccccc2)cc1 | 11.4% (inactive) | 20.6%
CCN1CN(Cc2ccccc2)CNC1=S | 1.7% (inactive) | 0.04%
O=C(COC(=O)c1ccc(O)cc1)Nc1nccs1 | -7.58% (inactive) | 1.79%
O=C(/C=C/c1ccccc1)c1ccccc1O | 12.3% (inactive) | 8.14%
CCN(CC)CCN(C(=O)c1ccc(N2C(=O)CCC2=O)cc1)c1nc2cc3c(cc2s1)OCO3 | 2.8% (inactive) | -0.18%
COc1ccccc1CNC(=O)C1Cc2ccccc2C(=O)O1 (stereo unspecified) | -29.6% (inactive) | -2%
CN1CCN(S(=O)(=O)c2cccc(C(=O)N3CCc4ccccc43)c2)CC1 | -3.09% (inactive) | -6.02%
COC(=O)C1=C(N)Oc2c(oc(CO)cc2=O)C1c1c(F)cccc1Cl (stereo unspecified) | -8.54% (inactive) | -4.27%
Clc1ccc(Nc2nc(-c3cccs3)cs2)nc1 | 78.8% (active) | 68.5%
CCc1ccc(NC(=O)CSc2nnc(-c3cnccn3)n2Cc2ccco2)cc1 | 6.65% (inactive) | 10.6%
Cc1ccc(-c2nnn(CC(=O)N(Cc3ccco3)C(C(=O)NC(C)(C)C)c3ccncc3)n2)o1 (stereo unspecified) | -1.04% (inactive) | -4.44%
Cc1ccc(COc2ccc(/C=N/NC(=O)CN3CCCCC3)cc2)cc1 | 0.04% (inactive) | -4.75%
COc1cccc(NC(=O)COC(=O)CCOc2ccccc2OC)c1 | -0.47% (inactive) | -4.38%
CCCCCC(=O)Nc1ccc(-c2cn3cccnc3n2)cc1 | 10.4% (inactive) | 10.5%
Cn1ccc(=NC=C(C#N)C#N)c2ccccc21 | -8.61% (inactive) | 4.44%
CCn1c(N)c(Br)c(=O)[nH]c1=O | -1.38% (inactive) | 6.81%

Compound | inhibition [1] | inhibition (mutant strain inhibition)
O=C(CSc1nnc(Nc2ccccc2)s1)Nc1cccnc1Cl | -3.41% (inactive) | -15.4%
O=C(Nc1nnc(SCc2ccc(Cl)cc2Cl)s1)C1COc2ccccc2O1 (stereo unspecified) | 56.1% (inactive) | 17.9%
CCC(C)(C)n1nnnc1C(c1cccs1)N1CCN(Cc2ccccc2)CC1 (stereo unspecified) | 10.3% (inactive) | 21.9%
O=C(Nc1ccc(NC(=O)c2ccco2)c(Cl)c1)c1cccc([N+](=O)[O-])c1 | 2.21% (inactive) | 16.7%
COc1ccc(-c2nn(-c3ccccc3)cc2/C=N/Nc2ccccn2)cc1OC | 60.2% (active) | 31.9%
O=C(NCCCNc1ccc([N+](=O)[O-])cc1Cl)c1ccccc1F | -8.75% (inactive) | -6.43%
Clc1ccc(-c2csc(-c3ccncc3)n2)cc1 | 25.2% (inactive) | 28.4%
COc1ccc(OC)c2c(N)c(C#N)c(C(F)(F)C(F)(F)F)nc12 | 61.3% (active) | -8.43%
CCC1(C)Cc2c(sc3nnn(CC(=O)Nc4ccc(Cl)cc4)c(=O)c23)CO1 (stereo unspecified) | 6.37% (inactive) | 8.2%
C/C(=N\NC(=S)NC1CCCCC1)c1ccc(C)o1 | 76.5% (active) | 64.5%
Cc1ccc(OCC(=O)Nc2ccc(S(=O)(=O)Nc3ccccn3)cc2)cc1 | -2.17% (inactive) | -9.5%
CCN(CC)CCNC(=O)c1ccc(NS(=O)(=O)c2ccc3c(c2)OCCO3)cc1 | -8.91% (inactive) | 1.15%
O=C(Nc1ccc2nc3n(c(=O)c2c1)CCCCC3)c1ccccc1Cl | -2.99% (inactive) | -3.04%
O=C(/C=C/c1ccc(Cl)cc1)N1CCN(c2ccccc2[N+](=O)[O-])CC1 | 65.4% (active) | 39.2%
COc1ccc(CNc2c(CO)cnc3c2cnn3C)cc1 | 4.76% (inactive) | 3.68%
CCOC(=O)c1cc2cc(-c3c(C(=O)OCC)oc4cc(O)cc(O)c4c3=O)ccc2o1 | -4.08% (inactive) | -39.7%
Cc1ccc(Nc2c(F)c(F)c(F)c(F)c2C(=O)O)c(C)c1 | -0.48% (inactive) | -18%
COCCn1c(Cc2cccn2C)nnc1SCC(=O)Nc1nccs1 | 1.47% (inactive) | 4.94%
CCN=C1SC(CC(=O)Nc2ccc(C)cc2)C(=O)N1CC (stereo unspecified) | -14.8% (inactive) | 6.26%
CCCOc1ccc(C(=O)C(CCC(CNCC)C(=O)c2ccc(OCCC)cc2)CNCC)cc1 (stereo unspecified) | 72.9% (active) | 35.9%
O=C(CC1C(=O)NCCN1Cc1ccc(-c2ccccc2)cc1)NCC1CCOCC1 (stereo unspecified) | -14.8% (inactive) | -10.2%

Compound | inhibition [1] | inhibition (mutant strain inhibition)
CC(=O)N1CCN(S(=O)(=O)c2c(F)cc(F)c(Cl)c2F)CC1 | -3.19% (inactive) | 3.15%
COc1cc(/C=N/NC(=O)c2cc(C)n(-c3ccc(F)cc3)c2C)cc(OC)c1O | 1.5% (inactive) | 1.64%
CCC(=O)Nc1ccc2nc(C)n(Cc3ccccc3Cl)c(=O)c2c1 | 62.4% (active) | 62.2%
COc1cccc(CC2(CO)CCN(Cc3cnc(-c4cccc(C)c4)nc3)CC2)c1 | -0.71% (inactive) | -25.4%
COC(=O)CSc1nccc(-c2cccs2)n1 | -15.2% (inactive) | 12.6%
COC(=O)C1=C(Nc2ccc(OC)cc2)C=C(C)C(C(=O)OC)C1c1ccc(C)cc1 (stereo unspecified) | 11.5% (inactive) | 5.72%
COc1ccc(C(=O)NNC(=O)c2cc(C)[nH]n2)cc1 | -20% (inactive) | -23.8%
Cc1nn(C)cc1/C=N/NC(=O)c1sc2ccccc2c1Cl | -10.9% (inactive) | 2.17%
O=C(Nc1ccccc1F)c1ccc(Cn2cc(Br)cn2)cc1 | 10.6% (inactive) | -0.75%
CN(C)CCN=c1cc(-c2ccccc2)oc2ccc(Cl)cc12 | 10.8% (inactive) | 15.6%
C=CCNc1ncnc2ccc(Br)cc12 | 6.92% (inactive) | 5.26%
COc1ccc(C2CC(c3cccs3)=NN2c2ccc(F)cc2)cc1OC (stereo unspecified) | 30.3% (inactive) | 11.7%
CN(C)c1ccc(/C=N/Nc2cc(N3CCOCC3)nc(N3CCOCC3)n2)cc1 | 2.15% (inactive) | -1.62%
O=C(Nc1ccccc1Cl)/C(Cl)=C(\Cl)S(=O)c1ccccc1 (stereo unspecified) | 95.8% (active) | 92.8%
OC(COc1ccc(CN2CCSCC2)cc1)CN1CCCCC1 (stereo unspecified) | -6.41% (inactive) | 3.34%
CCOC(=O)C1(Cc2cccc(OC)c2)CCN(C(C)CC(C)(C)O)CC1 (stereo unspecified) | -0.94% (inactive) | 20.1%
CCCCCN(C(=O)NC(=O)Nc1cccc(C)c1C)S(C)(=O)=O | -2.53% (inactive) | 12%
CSc1ccc(C(=O)C2CCCN(C(=O)c3ccc(C)nc3)C2)cc1 (stereo unspecified) | 0.28% (inactive) | -10.8%
COC(=O)c1ccc(C2C3=C(Nc4nnnn42)c2ccccc2OC3)cc1 (stereo unspecified) | 98.5% (active) | -8.54%
COC(=O)C1=C(C)N(C)C(=S)NC1c1cc(OC)ccc1OC (stereo unspecified) | 4.73% (inactive) | 3.84%
